Shown are actives, neighbours in structure and some others; about 11% of the full set was active somewhere.
JMJD2A Tudor = qHTS Assay for Inhibitors of JMJD2A-Tudor Domain | AlphaScreen JMJD2A-Tudor / H3K4me3 peptide binding | Potency, µM (titrated, usually from 114 µM), for inactives: top-dose activity change, negative = inhibition, actives largely listed as inhibitors | actives 4.4% (n = 390,000); note: % is set by controls: 0 for no effect and ±100 for the full control effect; nearly all actives have a fitted effect of over 50% in size
Target sequence (O75164 whole entry, looked up, the tested form may be a part): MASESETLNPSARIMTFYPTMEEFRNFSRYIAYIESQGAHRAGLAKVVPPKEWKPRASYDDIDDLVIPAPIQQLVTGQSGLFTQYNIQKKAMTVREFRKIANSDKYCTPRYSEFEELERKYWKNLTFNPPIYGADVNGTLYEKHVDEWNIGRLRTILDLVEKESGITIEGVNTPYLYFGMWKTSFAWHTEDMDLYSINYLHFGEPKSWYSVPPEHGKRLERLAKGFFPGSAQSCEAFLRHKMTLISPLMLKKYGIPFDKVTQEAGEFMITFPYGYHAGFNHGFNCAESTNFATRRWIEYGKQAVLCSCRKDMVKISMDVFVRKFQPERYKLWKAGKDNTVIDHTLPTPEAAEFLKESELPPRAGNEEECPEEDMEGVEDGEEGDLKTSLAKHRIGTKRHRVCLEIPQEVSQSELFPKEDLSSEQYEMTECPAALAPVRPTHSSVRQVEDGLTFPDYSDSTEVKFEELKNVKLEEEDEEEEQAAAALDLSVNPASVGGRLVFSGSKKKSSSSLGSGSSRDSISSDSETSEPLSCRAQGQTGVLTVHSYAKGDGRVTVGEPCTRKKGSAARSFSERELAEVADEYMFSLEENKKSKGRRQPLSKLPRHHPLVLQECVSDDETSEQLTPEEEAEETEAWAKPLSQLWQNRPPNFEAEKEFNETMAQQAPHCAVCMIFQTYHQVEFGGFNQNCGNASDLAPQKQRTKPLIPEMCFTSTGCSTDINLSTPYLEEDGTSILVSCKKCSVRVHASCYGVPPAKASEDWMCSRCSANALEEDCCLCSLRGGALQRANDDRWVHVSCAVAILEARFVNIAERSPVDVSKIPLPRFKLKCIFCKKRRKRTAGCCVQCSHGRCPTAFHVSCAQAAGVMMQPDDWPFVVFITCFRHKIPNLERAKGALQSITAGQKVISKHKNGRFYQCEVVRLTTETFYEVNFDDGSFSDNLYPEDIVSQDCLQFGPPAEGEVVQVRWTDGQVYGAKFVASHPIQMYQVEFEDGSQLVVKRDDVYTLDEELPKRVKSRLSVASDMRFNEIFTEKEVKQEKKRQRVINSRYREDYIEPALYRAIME
L3MBTL1 inh = qHTS Assay for the Inhibitors of L3MBTL1 | Lethal(3)malignant brain tumor-like protein 1 (Homo sapiens), Q9Y468 | AlphaScreen L3MBTL1–H3K9me1 peptide binding | Potency, µM (highest dose often 57.1 µM), for inactives: at the highest dose activity, negative = inhibition, hits mostly inhibitors | actives 0.66% (n = 230,000); note: % is set by controls: 0 for no effect and ±100 for the full control effect; nearly all actives have a fitted effect of over 60% in size
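L3MBTL1 (50 nM) pre-complexed 30 min with biotinylated H3(1-15)K9me1 peptide (75 nM), then compounds added for 30 min at room temperature; AlphaScreen streptavidin donor/nickel chelate acceptor beads (10 ug/mL final) read after 30 min dark incubation.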
G9a block = qHTS Assay for Inhibitors of Histone Lysine Methyltransferase G9a; Histone-lysine N-methyltransferase EHMT2 (Homo sapiens), Q96KQ7; G9a H3K9 monomethylation, AlphaScreen, 2 h; Potency, µM (highest dose often 102 µM), for inactives: at the highest dose activity, negative = inhibition, actives largely listed as inhibitors; actives 8.8% (n = 350,000); note: % is set by controls: 0 for no effect and ±100 for the full control effect; nearly all actives have a fitted effect of over 75% in size
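Signal arises when biotinylated H3K9 peptide, once monomethylated, bridges streptavidin donor and antibody-captured acceptor beads. Enzyme at 20 nM was preincubated 15 min with test compounds; peptide 500 nM and SAM 20 uM then reacted for 2 h.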
HP1b binding inh = HTS for Inhibitors of HP1-beta Chromodomain Interactions with Methylated Histone Tails; actives 0.56% (n = 390,000); AID 540317, 2011; AlphaScreen HP1-beta / biotin-H3K9me3 peptide binding; Potency, µM (series often up to 114 µM), inactives show top-dose activity change, negative = inhibition, actives largely listed as inhibitors; Chromobox protein homolog 1 (Homo sapiens), P83916; note: nearly all actives have a fitted effect of over 70% in size
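Compound inhibition of the preformed complex between 50 nM HP1-beta and 50 nM biotinylated H3K9me3 peptide was read by AlphaScreen. Buffer was PBS pH 7.4 with 0.01% Tween-20. Incubations ran 30 min at room temperature, with 10 ug/mL donor/acceptor beads.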
BAZ2B inh = qHTS Assay for Inhibitors of BAZ2B; AlphaScreen BAZ2B-H3K14Ac peptide displacement; Potency, µM (doses to about 114 µM), inactives show at the highest dose activity change, negative = inhibition, hits mostly inhibitors; AID 504333, 2011; Bromodomain adjacent to zinc finger domain protein 2B (Homo sapiens), Q9UIF8; actives 4.4% (n = 360,000); note: % is set by controls: 0 for no effect and ±100 for the full control effect; nearly all actives have a fitted effect of over 60% in size
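AlphaScreen luminescence quantifies BAZ2B engagement of H3K14Ac peptide; the protein and biotinylated peptide are both at 50 nM final, buffer PBS pH 7.4 with 0.01% Tween-20, all steps at room temperature.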
The depositor's hits bear a star; ? = inconclusive; nt = no result shown; [ ] = remark or other dose. Calls come from the whole dose curve; as a rule, active = well fitted inhibition curve with a large enough effect; inconclusive = small, poorly fitted or top-dose-only effect; inactive = no such curve, though single readings can be large or run the other way. Potency is the fitted concentration of half-maximal effect.

SMILES | JMJD2A Tudor | L3MBTL1 inh | G9a block | HP1b binding inh | BAZ2B inh
C/C(CCC(=O)OC[C@H]1O[C@H](C#Cc2ccccc2)C=C[C@@H]1Oc1ccc(C)cc1)=N\O[C@@H](C)CN1CCCCc2nc(C)c(C)cc21 | nt | -11.1% | 35.5µM* | nt | -36.8%
O=C(NCc1ccc(Cl)cc1)c1ccc2c(c1)NC(=O)C(CS(=O)(=O)Cc1ccccc1Cl)N2 (stereo not drawn) | 9.7% | nt | ? | 6.5% | -14.9%
c1ccc2c(OCCCCN3CCOCC3)cccc2c1 | 3.55µM* | -5.4% | nt | ? | 50.1µM*
Cc1ccc(C2=NN=C(NC(=O)C(F)(F)F)SC2)cc1 | -29.3% | 1.4% | 28.2µM* | -2.6% | -2.2%
CN(C)/C=C1\SC(=S)N(c2ccc(F)cc2)C1=O | -18.6% | nt | 63.1µM* | -25.1% | -27.9%
O=C(CN1C(=O)C2(SCC(=O)N2c2cccc(Cl)c2)c2ccccc21)NCCc1ccccc1 (stereo not drawn) | -23.0% | nt | -21.1%[59 µM] | 35.1% | 5.1%[57.1 µM]
COc1ccc(CN2CCCCCC2)cc1 | 1µM* | 9.4% | nt | 23.9% | -0.9%
CCN(CC)CCNC(=O)c1ccc(-n2c(-c3ccccc3)cc3c2CCCC3)cc1 | -23.0% | nt | -28.7%[59 µM] | 8.9% | -17.6%
Cc1ccc(C(=O)N2CCN(c3ccc(NC(=O)COc4ccccc4C)cc3)CC2)cc1 | ? | -9.0%[11.4 µM] | 39.8µM* | -17.2% | 35.5µM*
CC(C)(C)Cc1nnc(NS(=O)(=O)c2ccccc2)s1 | -13.4% | 5.0% | 79.4µM* | -1.3% | -19.3%
COc1ccc(N2CCN(CC(O)COC(c3ccc(F)cc3)c3ccc(F)cc3)CC2)cc1 (stereo not drawn) | 3.55µM* | nt | 5.62µM* | ? | 20µM*
COc1ccc(NS(=O)(=O)c2ccc3nc(COc4ccc(Cl)c(C)c4)[nH]c3c2)cc1 | -26.0% | -0.3% | 44.7µM* | 0.7% | -3.3%
COc1cc(NC(=O)c2nnn(CC(=O)Nc3cc(C)ccc3C)c2N)cc(OC)c1 | 4.5% | nt | 12.8%[59 µM] | 49.9% | 8.5%[57.1 µM]
Cc1cc(NS(=O)(=O)c2ccc(NC(=S)NC(=O)c3cccc(S(=O)(=O)N(C)C)c3)cc2)no1 | -9.2% | -21.9% | 35.5µM* | 0.3% | -18.4%
O=C(c1ccc([N+](=O)[O-])cc1)N1CCN(Cc2ccccc2)CC1 | -9.3% | -9.8% | -39.1%[59 µM] | 16.9% | -18.1%
Cc1ccc(N(CCC#N)C(=O)COC(=O)C2CCN(S(=O)(=O)c3ccc4c(c3)OCCO4)CC2)cc1 | -20.7% | -1.1% | 31.6µM* | 10.2% | 2.2%
Cc1ccn2c(=O)c(NC(=O)c3ccc(Br)o3)c(C)nc2c1 | -3.4% | -4.5% | -33.7% | 45.5% | -6.3%
CCN1CCN(C(=O)CS(=O)Cc2nc(-c3ccc(OC)cc3)oc2C)CC1 (stereo not drawn) | -4.9% | nt | 70.8µM* | nt | -5.0%
COc1cc(CC(=O)Nc2cccc(C(F)(F)F)c2)cc(OC)c1OC | -13.2% | -4.3% | -3.2%[59 µM] | 17.4% | 6.4%
Cc1ccc(NC(=S)Nc2cccc3cnccc23)cc1 | -26.8% | nt | 35.5µM* | -7.2% | ?
Cc1nn(CCC(=O)NNC(=S)Nc2cccc(Cl)c2)c(C)c1[N+](=O)[O-] | -12.7% | 12.6% | 8.91µM* | -11.9% | -2.3%
CCOc1ccc(C(=O)NCc2nnnn2-c2ccc(C)c(C)c2)cc1OCC | -5.5% | nt | 3.5%[59 µM] | 28.2%[57 µM] | 6.0%
Cc1cc(NC(=O)C2CCCN(S(=O)(=O)c3cccc4nonc34)C2)ccc1Br (stereo not drawn) | -1.7% | nt | 8.2%[59 µM] | 28.2% | 1.4%
Brc1ccc(Nc2c3c(nc4nncn24)CCC3)cc1 | -12.9% | nt | -6.8%[59 µM] | 40.8% | 5.5%
CCC(O)CNc1nc(-n2nc(C)cc2C)nc2sc3c(c12)CCCC3 (stereo not drawn) | nt | 2.4% | 3.2%[59 µM] | nt | -2.2%
SMILES | JMJD2A Tudor | L3MBTL1 inh | G9a block | HP1b binding inh | BAZ2B inh
Cc1ccc(N=Cc2cccc(O)c2O)c(C)c1 | 35.5µM* | 31.6µM* | ? | 15.8µM* | -31.8%
O=c1oc2c(CN3CCOCC3)c(O)c(Cl)cc2c2c1CCCC2 | -2.3% | 33.3% | 79.4µM* | 15.9% | 11.3%
O=C(Nc1ccc(S(=O)(=O)Nc2ncccn2)cc1)c1cccc(Cl)c1 | 1.0% | nt | 3.8%[59 µM] | 42.5% | 1.4%
O=C(O)CNC(=O)/C(=C\c1ccco1)NC(=O)c1ccco1 | -8.2% | ? | nt | 24.1% | -4.7%
CNS(=O)(=O)c1ccc2nc(NC(=O)c3ccc(N4C(=O)CCC4=O)cc3)sc2c1 | ? | nt | 3.55µM* | 13.2% | -13.1%
COc1ccc(C(=O)NCC(=O)OCC(=O)c2cc(OC)c(OC)c(OC)c2)cc1OC | 8.4% | 4.3% | 50.1µM* | 31.1% | 10.6%
O=C(c1cc([N+](=O)[O-])ccc1Cl)N1CCN(Cc2ccccc2)CC1 | -19.0% | nt | 70.8µM* | 15.9% | -31.8%
O=C(NN1CCOCC1)c1ccccc1 | -4.8% | nt | 39.8% | 23.0% | -14.7%
O=C(NNC1CC(=O)N(c2ccccc2)C1=O)c1cccnc1 (stereo not drawn) | 2.3% | 1.5% | 4.7% | 55.7% | -8.7%
O=C(CC1C(=O)OCCN1Cc1ccccc1)Nc1cccc(C(F)(F)F)c1 (stereo not drawn) | -10.4% | nt | -59.7%[59 µM] | 46.7% | -13.0%
COc1cccc(NC(=S)NC(=O)c2cccnc2)c1 | -5.6% | -2.7% | 7.94µM* | 21.2% | -37.2%
COc1cc(C(=O)N2CCN(c3ccc(Nc4ccccc4)nn3)CC2)cc(OC)c1OC | -16.2% | nt | -1.1%[59 µM] | 4.9% | -14.9%
NC(=S)N/N=C/c1ccc(OC(=O)c2cccnc2)cc1 | 8.3% | nt | 1.4%[59 µM] | 61.8% | -11.4%

Screens deposited in PubChem by National Center for Advancing Translational Sciences (NCATS).
